Reference: PubChem BioAssay (NCATS)
Inconclusive results are not listed. Entries that show only a call come without a potency. Calls of active or inactive are those of the source. Unless noted, calls come from the whole dose curve; as a rule, active = well fitted curve in the direction sought with a large enough effect; inconclusive = small, poorly fitted or top-dose-only effect, or another doubt; inactive = no such curve, though single readings can be large; an effect the other way counts as inactive or inconclusive.

Legend:
[1] = target: Cytochrome P450 1A2 (Homo sapiens) (UniProt P05177); assay: p450-cyp1a2 (AID 410; calls by dose curve; note: potency is the fitted concentration of half-maximal effect)
Sequence of Cytochrome P450 1A2 (Homo sapiens) (P05177 whole entry, looked up): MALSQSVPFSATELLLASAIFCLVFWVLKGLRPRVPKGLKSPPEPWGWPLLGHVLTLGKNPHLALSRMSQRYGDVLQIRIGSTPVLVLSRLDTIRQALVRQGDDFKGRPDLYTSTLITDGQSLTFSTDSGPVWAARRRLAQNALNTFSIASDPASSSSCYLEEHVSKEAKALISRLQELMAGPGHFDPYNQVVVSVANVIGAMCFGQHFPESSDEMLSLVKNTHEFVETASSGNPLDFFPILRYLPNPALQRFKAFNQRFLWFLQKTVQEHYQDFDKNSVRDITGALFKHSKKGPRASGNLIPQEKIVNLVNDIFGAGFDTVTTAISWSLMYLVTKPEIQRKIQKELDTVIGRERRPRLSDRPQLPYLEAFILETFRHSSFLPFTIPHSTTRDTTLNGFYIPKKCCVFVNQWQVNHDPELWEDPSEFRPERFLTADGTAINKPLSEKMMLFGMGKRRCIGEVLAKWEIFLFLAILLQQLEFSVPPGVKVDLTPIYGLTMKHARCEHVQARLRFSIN
In short: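 Read-out is luminescence from luciferin produced by CYP1A2 demethylation of Luciferin-ME (100uM, at Km). Detection reagent stopped the 60 min NADPH-dependent reaction; signals were normalized to 57 uM furafylline.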

[2] = target: Mitogen-activated protein kinase 10 (Mus musculus) (UniProt Q61831); assay: JNK3 AlphaScreen Assay (AID 530; active = well fitted curve in either direction with a large enough effect, not every such curve was filed as active;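 note: kinase came from lysate of stimulated human HepG2 cells; signal reports phosphorylation of biotinylated GST-cJun 1-79 at Ser73 with 10 µM ATP; series mostly up to about 57 µM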)
In short: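 Kinase buffer: 20 mM Tris-HCl pH 7.6, 10 mM MgCl2, 1 mM DTT, 0.1 mM Na3VO4, 0.01% Tween-20; ATP 10 uM. Substrate biotin-GST-cJun(1-79), enzyme from activated HepG2 lysates. Detection by Ser73 phospho-antibody AlphaScreen.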

[3] = target: 3',5'-cyclic-AMP phosphodiesterase 4B (Homo sapiens) (UniProt Q07343); assay: qHTS Assay for Inhibitors of PDE-IV (AID 607; active = well fitted activation curve with a large enough effect in the main read-out, with a control signal flat, not every such curve was filed as active)
Sequence of 3',5'-cyclic-AMP phosphodiesterase 4B (Homo sapiens) (Q07343 whole entry, looked up): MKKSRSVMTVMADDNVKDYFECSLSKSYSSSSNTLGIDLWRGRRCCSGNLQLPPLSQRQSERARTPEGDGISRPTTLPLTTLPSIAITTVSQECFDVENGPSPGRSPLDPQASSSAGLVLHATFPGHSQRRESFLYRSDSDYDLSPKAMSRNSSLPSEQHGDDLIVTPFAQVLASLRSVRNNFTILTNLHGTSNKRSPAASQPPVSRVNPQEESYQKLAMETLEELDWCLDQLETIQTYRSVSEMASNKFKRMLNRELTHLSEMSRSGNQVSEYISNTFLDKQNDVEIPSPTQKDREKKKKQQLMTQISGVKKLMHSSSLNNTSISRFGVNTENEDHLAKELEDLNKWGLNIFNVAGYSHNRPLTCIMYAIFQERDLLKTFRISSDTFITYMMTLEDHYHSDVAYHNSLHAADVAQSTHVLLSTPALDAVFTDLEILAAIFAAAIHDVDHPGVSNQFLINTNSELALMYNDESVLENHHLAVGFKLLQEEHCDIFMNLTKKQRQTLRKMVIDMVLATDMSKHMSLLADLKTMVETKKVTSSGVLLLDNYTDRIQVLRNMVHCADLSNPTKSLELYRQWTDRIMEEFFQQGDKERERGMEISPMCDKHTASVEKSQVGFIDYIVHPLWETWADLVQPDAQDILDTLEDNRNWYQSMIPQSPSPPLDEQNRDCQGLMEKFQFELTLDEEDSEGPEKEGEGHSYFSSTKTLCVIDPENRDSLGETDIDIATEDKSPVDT
In short: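 Cell-based read-out of cAMP via a modified cyclic nucleotide-gated channel and membrane potential dye (535/590 nm) in HEK293 cells expressing PDE4 endogenously. Compounds tested up to 22.9 uM final; 100 uM RO 20-1724 reference.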

[4] = target: Cytochrome P450 3A4 (Homo sapiens) (UniProt P08684); assay: qHTS Assay for Inhibitors and Substrates of Cytochrome P450 3A4 (AID 884); note: potency is the fitted concentration of half-maximal effect; nearly all actives have a fitted effect of over 50% in size
Sequence of Cytochrome P450 3A4 (Homo sapiens) (P08684 whole entry, looked up): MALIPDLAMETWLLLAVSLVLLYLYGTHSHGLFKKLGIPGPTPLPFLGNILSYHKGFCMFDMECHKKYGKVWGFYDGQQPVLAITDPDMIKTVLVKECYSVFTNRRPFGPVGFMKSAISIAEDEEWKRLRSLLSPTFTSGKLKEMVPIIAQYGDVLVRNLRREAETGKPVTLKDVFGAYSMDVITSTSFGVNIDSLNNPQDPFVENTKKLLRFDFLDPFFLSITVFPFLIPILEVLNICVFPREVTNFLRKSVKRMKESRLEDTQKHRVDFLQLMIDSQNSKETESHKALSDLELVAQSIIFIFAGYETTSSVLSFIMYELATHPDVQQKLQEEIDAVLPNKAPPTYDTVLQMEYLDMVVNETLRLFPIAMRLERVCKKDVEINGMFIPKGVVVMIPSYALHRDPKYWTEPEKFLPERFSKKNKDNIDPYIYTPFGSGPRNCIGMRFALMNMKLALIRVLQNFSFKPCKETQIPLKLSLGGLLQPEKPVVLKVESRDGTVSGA
In short: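 Luminescent readout of luciferin produced by CYP3A4 (20 nM) dealkylation of Luciferin-PPXE, 25 uM (its KM). NADPH-driven reaction ran 60 min at RT after 10 min compound preincubation; data scaled to 57 uM ketoconazole as 100% inhibition.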

[5] = target: Cytochrome P450 2C9 (Homo sapiens) (UniProt P11712); assay: qHTS Assay for Inhibitors and Substrates of Cytochrome P450 2C9 (AID 883); note: nearly all actives have a fitted effect of over 60% in size; note: potency is the fitted concentration of half-maximal effect
Sequence of Cytochrome P450 2C9 (Homo sapiens) (P11712 whole entry, looked up): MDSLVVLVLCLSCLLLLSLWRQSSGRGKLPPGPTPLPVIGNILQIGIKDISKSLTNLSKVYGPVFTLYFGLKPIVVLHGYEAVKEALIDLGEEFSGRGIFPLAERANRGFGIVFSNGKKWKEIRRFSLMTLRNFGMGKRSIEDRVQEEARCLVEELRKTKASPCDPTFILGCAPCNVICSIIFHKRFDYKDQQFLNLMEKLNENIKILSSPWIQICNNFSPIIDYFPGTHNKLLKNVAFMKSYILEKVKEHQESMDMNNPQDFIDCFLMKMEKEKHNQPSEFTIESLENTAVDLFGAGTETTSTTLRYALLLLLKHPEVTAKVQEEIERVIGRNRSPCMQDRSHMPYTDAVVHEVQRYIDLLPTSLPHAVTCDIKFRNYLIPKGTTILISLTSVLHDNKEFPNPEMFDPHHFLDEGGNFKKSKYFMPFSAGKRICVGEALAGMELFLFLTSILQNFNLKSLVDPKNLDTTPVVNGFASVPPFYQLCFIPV
In short: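 Inhibition of CYP2C9 is scored as loss of luminescence, with 57uM sulphaphenazole defining 100% inhibition. Substrate Luciferin-H is used at 100uM, equal to its KM; enzyme at 10nM in 25mM KPO4, 60 min at 37C with NADPH regeneration.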

[6] = target: Cytochrome P450 3A4 (Homo sapiens) (UniProt P08684); assay: qHTS Assay for Activators of Cytochrome P450 3A4 (AID 885); note: nearly all actives have a fitted effect of over 65% in size
In short: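 Luminescent readout of luciferin formed from 25 uM Luciferin-PPXE (KM level) by 20 nM CYP3A4 in 200 mM KPO4, with 60 min NADPH-driven reaction at room temperature after 10 min compound exposure. Ketoconazole (57 uM) defined 100% inhibition.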

[7] = target: Cytochrome P450 2C19 (Homo sapiens) (UniProt P33261); assay: qHTS Assay for Inhibitors and Substrates of Cytochrome P450 2C19 (AID 899); note: nearly all actives have a fitted effect of over 60% in size; note: potency is the fitted concentration of half-maximal effect
Sequence of Cytochrome P450 2C19 (Homo sapiens) (P33261 whole entry, looked up): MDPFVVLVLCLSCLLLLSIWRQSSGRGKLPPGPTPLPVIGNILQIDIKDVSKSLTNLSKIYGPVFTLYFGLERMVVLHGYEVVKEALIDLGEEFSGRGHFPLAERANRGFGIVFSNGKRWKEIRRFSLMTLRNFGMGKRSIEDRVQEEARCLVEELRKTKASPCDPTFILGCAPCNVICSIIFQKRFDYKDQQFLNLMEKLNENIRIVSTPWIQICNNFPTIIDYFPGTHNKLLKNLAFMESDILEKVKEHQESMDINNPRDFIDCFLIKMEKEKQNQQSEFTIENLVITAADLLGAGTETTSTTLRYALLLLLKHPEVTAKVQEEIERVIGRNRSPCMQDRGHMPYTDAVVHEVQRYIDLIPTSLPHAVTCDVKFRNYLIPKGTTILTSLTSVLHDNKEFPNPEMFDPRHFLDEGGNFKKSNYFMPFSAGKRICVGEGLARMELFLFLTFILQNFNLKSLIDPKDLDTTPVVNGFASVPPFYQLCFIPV
In short: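 5nM enzyme + 10uM Luciferin-H EGE (=KM), 50mM KPO4; cpd pin-transferred, 10 min 37C; NADPH regen, 60 min 37C; stopped w/ luciferin detection reagent, 20 min; luminescence. Normalized to 57uM ketoconazole (AC100).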

[8] = target: Cytochrome P450 2D6 (Homo sapiens) (UniProt P10635); assay: qHTS Assay for Inhibitors and Substrates of Cytochrome P450 2D6 (AID 891); note: nearly all actives have a fitted effect of over 60% in size; note: potency is the fitted concentration of half-maximal effect
Sequence of Cytochrome P450 2D6 (Homo sapiens) (P10635 whole entry, looked up): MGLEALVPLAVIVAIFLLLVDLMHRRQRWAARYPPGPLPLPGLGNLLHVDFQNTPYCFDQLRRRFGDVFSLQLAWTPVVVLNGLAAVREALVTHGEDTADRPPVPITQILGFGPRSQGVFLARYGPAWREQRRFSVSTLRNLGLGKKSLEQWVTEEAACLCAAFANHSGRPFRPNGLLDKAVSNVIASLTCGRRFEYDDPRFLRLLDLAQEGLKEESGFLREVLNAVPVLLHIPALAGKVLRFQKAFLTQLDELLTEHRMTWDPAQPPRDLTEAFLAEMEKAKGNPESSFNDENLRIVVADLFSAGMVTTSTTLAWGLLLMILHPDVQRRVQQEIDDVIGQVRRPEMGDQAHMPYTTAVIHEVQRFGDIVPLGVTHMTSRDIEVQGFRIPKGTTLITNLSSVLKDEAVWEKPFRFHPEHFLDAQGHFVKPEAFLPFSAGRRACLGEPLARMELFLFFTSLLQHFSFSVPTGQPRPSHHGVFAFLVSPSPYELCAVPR
In short: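 Luminescent read-out of luciferin formed by 5 nM human CYP2D6 demethylating 30 uM Luciferin-ME EGE (Km level) over 60 min at room temperature after NADPH regeneration addition. Data normalized to full inhibition by 1.43 uM quinidine.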

SMILES	Potency [1]	Potency [2]	Potency [3]	Potency [4]	Potency [5]	Potency [6]	Potency [7]	Potency [8]
Cc1cc(C(=O)N[C@@H](c2ccccc2)[C@]2(C)C[C@H]2[C@@H](C)C(=O)Nc2ccc3ccccc3c2)n(C)n1	12.6 µM (active)	inactive	inactive	0.794 µM (active)				
COC(=O)[C@@]1(Cc2ccccc2)[C@H]2c3cc(C(=O)N4CCCC4)n(Cc4cccc5ccccc45)c3C[C@H]2CN1C(=O)c1ccccc1	15.8 µM (active)	inactive	inactive		251 nM (active)	inactive	2.51 µM (active)	
COC(=O)[C@@]1(Cc2ccccc2)[C@H]2c3cc(C(=O)N4CCCC4)n(Cc4nc5ccccc5[nH]4)c3C[C@H]2CN1C(=O)c1ccccc1	12.6 µM (active)	inactive	inactive	1.26 µM (active)		inactive		7.94 µM (active)
CC1(C)C(=O)C(c2ccccc2)=C2CN3C(=O)N(CCc4ccccc4)C(=O)C3(Cc3ccc(F)cc3)C=C21 (stereo unspecified)	15.8 µM (active)	inactive	inactive	3.16 µM (active)		inactive		
CC(C)C[C@@H](CC(=O)N[C@@H](CCC(=O)O)CC(=O)O)NC(=O)[C@@H]1CCCC[C@H]1NC(=O)C[C@H](CCCN)NC(=O)C[C@H](Cc1ccccc1)NC(=O)[C@@H]1CCCC[C@H]1N	inactive	inactive	inactive		inactive		inactive	inactive
COC(=O)[C@@]1(Cc2ccc(F)cc2)[C@@H]2[C@@H](CC(=O)[C@H]2CC(=O)C(=O)N2CCCC2)CN1C(=O)c1ccccc1	inactive	inactive	inactive	1.58 µM (active)		inactive		
CCCc1cc2c(n1Cc1ccc(OC)cc1)C(C)C1CN(C(=O)c3ccccc3)C(C)(C(=O)OC)C21 (stereo unspecified)	15.8 µM (active)	inactive	inactive	3.16 µM (active)		inactive		
C[C@@H](C(=O)Nc1ccc2ccccc2c1)[C@@H]1C[C@@]1(C)[C@@H](NC(=O)OCc1ccccc1)c1ccccc1	15.8 µM (active)	inactive	inactive	7.94 µM (active)		inactive	3.16 µM (active)	
COC(=O)[C@@]1(Cc2ccccc2)[C@H]2c3cc(C(=O)N4CCCC4)n(CCc4ccccn4)c3C[C@H]2CN1C(=O)c1ccccc1	inactive	inactive	inactive	2 µM (active)		inactive		
COc1ccc(COC2OC[C@]3(C)[C@H]4C5=C(CN3C(=O)OC(C)(C)C)[C@H](C)C(CO)C(CO)C5CC[C@@H]24)cc1 (stereo partly specified)	inactive	inactive	inactive	7.94 µM (active)		inactive		
C[C@@H](C(=O)NCc1ccc(S(C)(=O)=O)cc1)[C@H]1C[C@]1(C)[C@H](NC(=O)OCc1ccccc1)c1ccccc1	12.6 µM (active)	inactive	inactive	3.16 µM (active)		inactive		0.398 µM (active)
COC(=O)Cn1c(C(=O)N2CCCC2)cc2c1C[C@H]1CN(C(=O)c3ccccc3)[C@@](Cc3ccc(F)cc3)(C(=O)OC)[C@@H]21	15.8 µM (active)	inactive	inactive	3.16 µM (active)		inactive		
CCc1c2c(nc3cccc(C(C)C)c13)-c1cccc(=O)n1C2	0.501 µM (active)	inactive	inactive			inactive		
COC(=O)[C@H]1C[C@@H]1[C@H](NC(=O)Oc1ccc(F)cc1)c1ccccc1	1 µM (active)	inactive	inactive			inactive		
O=C(N[C@@H](c1ccccc1)[C@@H]1C[C@H]1C(=O)NCc1ccccn1)OCc1ccccc1	10 µM (active)	inactive	inactive	6.31 µM (active)		inactive	7.94 µM (active)	
COC(=O)[C@@]1(Cc2ccc(OC)cc2)[C@H]2c3cc(C(=O)N4CCCC4)n(Cc4ccc(Cl)c(C(F)(F)F)c4)c3C[C@H]2CN1C(=O)c1ccccc1	12.6 µM (active)	inactive	inactive			inactive		
COC(=O)[C@@]1(Cc2ccccc2)[C@H]2c3cc(C(=O)N4CCCC4)n(Cc4ccc(C)o4)c3C[C@H]2CN1C(=O)c1ccccc1	12.6 µM (active)	inactive	inactive	2 µM (active)		inactive	2.51 µM (active)	
COCC1C2CC[C@H]3C(OCc4ccc(F)cc4C(F)(F)F)OC[C@]4(C)[C@H]3C2=C(CN4C(=O)OC(C)(C)C)[C@H](C)C1COC (stereo partly specified)	31.6 µM (active)	inactive	inactive			inactive		
COC(=O)[C@@]1(Cc2ccc(F)cc2)[C@@H]2C(=CC(=O)[C@H]2CC(=O)C(=O)N2CCCC2)CN1C(=O)c1ccccc1	inactive	inactive	inactive			inactive		
CCCC1(C(=O)OC)C=C2C(=C(C(C)C)C(=O)C2C)CN1 (stereo unspecified)	inactive	inactive	inactive			inactive		
COC(=O)[C@@H]1C[C@H]1[C@@H](NC(=O)c1cc(C)on1)c1ccccc1	20 µM (active)	inactive	inactive			inactive		
COC(=O)C1CC1C(NC(=O)[C@@H]1CCCN1)c1ccccc1 (stereo partly specified)	15.8 µM (active)	inactive	inactive			inactive		
C#CCCCC(=S)Nc1ccccc1	12.6 µM (active)	inactive	inactive			inactive		
COC(=O)[C@@H]1C[C@H]1[C@@H](NC(=O)c1cccnc1)c1ccccc1	12.6 µM (active)	inactive	inactive			inactive		
C#CCCCC(=O)Nc1ccccc1	20 µM (active)	inactive	inactive			inactive		
C[C@@H](C(=O)NCCF)[C@H]1C[C@]1(C)[C@H](NC(=O)OCc1ccccc1)c1ccccc1	15.8 µM (active)	inactive	inactive	3.98 µM (active)			1.26 µM (active)	6.31 µM (active)
